Assay results as given in PubChem BioAssay AID2284072 (EPA ToxCast).
Active and inactive are the calls of the source. The calls were made as follows: active = hit-call score of the fitted dose curve at least 0.9, where 1 is the maximum; inactive = score below 0.9.

The compounds below were run against human CK2 (alpha1/alpha2/beta) Other Protein Kinase, CSNK2A1 (gene 1457) (UniProt P68400) (assay: ERF_TW_ENZ_hCSNK2A1: Eurofins (ERF) Enzymatic Radiometric [10 uM ATP] Assay for human CK2 (alpha1/alpha2/beta) Other Protein Kinase).
Protocol: ERF_TW_ENZ_hCSNK2A1 is a biochemical, single-readout assay that uses extracted gene-proteins in a cell-free assay. Measurements were taken 0.5 hour after chemical dosing in a 96-well plate. See CK2 (alpha1/alpha2/beta) Human Other Protein Kinase Enzymatic Radiometric Assay [10 uM ATP], Panlabs.ERF_TW_ENZ_hCSNK2A1 is an assay component calculated from the ERF_TW_ENZ_hCSNK2A1 assay. It is designed to measure enzyme activity using a type of enzyme reporter as detected by scintillation counting with radiometry technology.Data from the assay component ERF_TW_ENZ_hCSNK2A1 was analyzed at the assay endpoint, ERF_TW_ENZ_hCSNK2A1, in the positive analysis fitting direction relative to DMSO as the negative control and baseline of activity. Using a type of enzyme reporter, loss-of-signal activity can be used to understand changes in enzymatic activity as they relate to gene CSNK2A1. To generalize the intended target to other relatable targets, this assay endpoint is annotated to the kinase intended target family, where the subfamily is serine/threonine kinase.
CK2a1(h) is incubated with 20mM HEPES pH7.4, 0.15M NaCl, 0.1mM EDTA, 5mM DTT, 0.1% Triton X-100, 165 uM […], 10 mM MgAcetate and [gamma-33P-ATP] (specific activity and concentration as required). The reaction is 17 initiated by the addition of the Mg/ATP mix. […]

human CK2 (alpha1/alpha2/beta) Other Protein Kinase, CSNK2A1 (gene 1457), sequence (P68400 whole entry, looked up): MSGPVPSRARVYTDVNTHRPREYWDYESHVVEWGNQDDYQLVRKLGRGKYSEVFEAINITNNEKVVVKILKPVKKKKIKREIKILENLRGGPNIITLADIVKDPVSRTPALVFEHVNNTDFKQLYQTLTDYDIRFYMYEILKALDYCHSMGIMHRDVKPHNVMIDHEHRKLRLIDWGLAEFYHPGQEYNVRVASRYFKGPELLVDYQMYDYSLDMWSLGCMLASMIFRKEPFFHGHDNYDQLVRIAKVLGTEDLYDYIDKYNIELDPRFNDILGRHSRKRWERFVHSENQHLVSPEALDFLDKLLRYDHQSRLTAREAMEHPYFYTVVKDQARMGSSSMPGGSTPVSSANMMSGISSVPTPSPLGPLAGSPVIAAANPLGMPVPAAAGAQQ

SMILES	AC50
O=C(/C=C/c1ccc(O)cc1)CC(=O)/C=C/c1ccc(O)cc1	2250 nM (active)
